Assay results reported in the supplement of paper PMC11732987, “Enantioselective OTUD7B fragment discovery through chemoproteomics screening and high-throughput optimisation” (Communications Chemistry, 2025).
Values without a mark were called inactive.

Legend:
Test in all cases: log2 ratio of Biotin-Ahx-Ub-VS probe labelling (fragment/DMSO); higher = less target engagement (more negative = stronger competition), active = hit call of the paper (q ≤ 0.05, log2 ratio ≤ -1)
Settings in all cases: compound concentration: 200 uM; treatment time: 3 h
USP19 = biological target: T1, USP19 (UniProt O94966)
T1 sequence (whole entry): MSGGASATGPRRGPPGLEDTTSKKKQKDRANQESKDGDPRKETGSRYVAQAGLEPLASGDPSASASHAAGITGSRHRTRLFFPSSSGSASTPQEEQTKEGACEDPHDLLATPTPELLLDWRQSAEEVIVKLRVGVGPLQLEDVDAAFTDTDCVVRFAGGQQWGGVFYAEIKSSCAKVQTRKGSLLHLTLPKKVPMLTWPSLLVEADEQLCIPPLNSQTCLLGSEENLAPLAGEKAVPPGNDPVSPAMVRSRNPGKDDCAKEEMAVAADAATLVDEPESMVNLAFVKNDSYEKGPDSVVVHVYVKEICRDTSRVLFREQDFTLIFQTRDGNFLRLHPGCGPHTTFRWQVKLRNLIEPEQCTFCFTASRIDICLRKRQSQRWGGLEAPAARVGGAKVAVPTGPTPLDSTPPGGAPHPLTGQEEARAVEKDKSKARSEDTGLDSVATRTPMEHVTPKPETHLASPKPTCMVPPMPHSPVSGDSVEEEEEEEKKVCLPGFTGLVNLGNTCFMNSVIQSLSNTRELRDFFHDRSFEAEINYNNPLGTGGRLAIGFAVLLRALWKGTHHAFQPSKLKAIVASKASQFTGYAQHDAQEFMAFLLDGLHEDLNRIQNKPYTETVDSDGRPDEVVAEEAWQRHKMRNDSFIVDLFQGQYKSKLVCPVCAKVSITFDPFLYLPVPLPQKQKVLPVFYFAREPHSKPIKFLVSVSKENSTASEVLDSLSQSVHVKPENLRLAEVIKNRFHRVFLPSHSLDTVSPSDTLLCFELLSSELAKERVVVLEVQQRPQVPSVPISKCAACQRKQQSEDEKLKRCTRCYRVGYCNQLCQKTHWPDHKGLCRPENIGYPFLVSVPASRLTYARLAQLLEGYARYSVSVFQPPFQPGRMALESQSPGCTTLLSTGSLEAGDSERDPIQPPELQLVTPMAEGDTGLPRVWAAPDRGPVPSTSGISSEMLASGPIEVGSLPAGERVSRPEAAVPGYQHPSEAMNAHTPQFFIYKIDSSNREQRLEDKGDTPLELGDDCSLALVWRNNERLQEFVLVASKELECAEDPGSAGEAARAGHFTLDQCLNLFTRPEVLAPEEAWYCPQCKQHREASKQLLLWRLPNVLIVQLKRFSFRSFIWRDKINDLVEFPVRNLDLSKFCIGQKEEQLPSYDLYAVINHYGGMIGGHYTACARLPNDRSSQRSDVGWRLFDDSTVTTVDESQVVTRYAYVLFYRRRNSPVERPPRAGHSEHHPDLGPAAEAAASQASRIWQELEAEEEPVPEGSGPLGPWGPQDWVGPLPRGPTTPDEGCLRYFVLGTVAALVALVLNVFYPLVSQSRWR
Procedure, shortened: (§1)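 Each value is an average log2 ratio of fragment to vehicle, tested by unpaired t-test. The underlying Spectronaut label-free quantities were global-median-normalised, and only proteins with ≥2 unique peptides were included. Triplicate HEK293T lysate samples (495 µg) were exposed to fragment at 200 µM or vehicle for 3 h, then to Biotin-Ahx-Ub-VS at 0.5 µM final for 1 h, before NeutrAvidin enrichment of labelled DUBs, LysC and trypsin digestion, and diaPASEF LC-MS/MS.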

USP22 = biological target: T2, USP22 (UniProt Q9UPT9)
T2 sequence (whole entry): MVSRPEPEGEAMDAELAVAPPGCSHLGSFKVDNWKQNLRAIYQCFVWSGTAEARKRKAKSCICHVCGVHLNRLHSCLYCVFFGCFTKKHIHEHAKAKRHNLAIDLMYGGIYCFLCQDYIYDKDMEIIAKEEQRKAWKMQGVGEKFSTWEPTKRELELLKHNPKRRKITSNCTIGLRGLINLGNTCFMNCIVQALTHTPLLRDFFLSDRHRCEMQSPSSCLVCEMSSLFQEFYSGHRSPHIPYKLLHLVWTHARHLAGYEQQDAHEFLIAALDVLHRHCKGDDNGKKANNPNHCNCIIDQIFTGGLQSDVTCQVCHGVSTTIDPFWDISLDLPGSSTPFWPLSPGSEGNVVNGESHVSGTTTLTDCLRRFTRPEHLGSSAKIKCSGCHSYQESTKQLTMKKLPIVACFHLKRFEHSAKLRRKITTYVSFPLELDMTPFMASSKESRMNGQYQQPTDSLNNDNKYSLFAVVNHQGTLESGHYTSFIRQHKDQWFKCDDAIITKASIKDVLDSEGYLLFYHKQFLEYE
Procedure, shortened: as §1

USP24 = USP24 (UniProt Q9UPU5)
Sequence of USP24 (Q9UPU5 whole entry): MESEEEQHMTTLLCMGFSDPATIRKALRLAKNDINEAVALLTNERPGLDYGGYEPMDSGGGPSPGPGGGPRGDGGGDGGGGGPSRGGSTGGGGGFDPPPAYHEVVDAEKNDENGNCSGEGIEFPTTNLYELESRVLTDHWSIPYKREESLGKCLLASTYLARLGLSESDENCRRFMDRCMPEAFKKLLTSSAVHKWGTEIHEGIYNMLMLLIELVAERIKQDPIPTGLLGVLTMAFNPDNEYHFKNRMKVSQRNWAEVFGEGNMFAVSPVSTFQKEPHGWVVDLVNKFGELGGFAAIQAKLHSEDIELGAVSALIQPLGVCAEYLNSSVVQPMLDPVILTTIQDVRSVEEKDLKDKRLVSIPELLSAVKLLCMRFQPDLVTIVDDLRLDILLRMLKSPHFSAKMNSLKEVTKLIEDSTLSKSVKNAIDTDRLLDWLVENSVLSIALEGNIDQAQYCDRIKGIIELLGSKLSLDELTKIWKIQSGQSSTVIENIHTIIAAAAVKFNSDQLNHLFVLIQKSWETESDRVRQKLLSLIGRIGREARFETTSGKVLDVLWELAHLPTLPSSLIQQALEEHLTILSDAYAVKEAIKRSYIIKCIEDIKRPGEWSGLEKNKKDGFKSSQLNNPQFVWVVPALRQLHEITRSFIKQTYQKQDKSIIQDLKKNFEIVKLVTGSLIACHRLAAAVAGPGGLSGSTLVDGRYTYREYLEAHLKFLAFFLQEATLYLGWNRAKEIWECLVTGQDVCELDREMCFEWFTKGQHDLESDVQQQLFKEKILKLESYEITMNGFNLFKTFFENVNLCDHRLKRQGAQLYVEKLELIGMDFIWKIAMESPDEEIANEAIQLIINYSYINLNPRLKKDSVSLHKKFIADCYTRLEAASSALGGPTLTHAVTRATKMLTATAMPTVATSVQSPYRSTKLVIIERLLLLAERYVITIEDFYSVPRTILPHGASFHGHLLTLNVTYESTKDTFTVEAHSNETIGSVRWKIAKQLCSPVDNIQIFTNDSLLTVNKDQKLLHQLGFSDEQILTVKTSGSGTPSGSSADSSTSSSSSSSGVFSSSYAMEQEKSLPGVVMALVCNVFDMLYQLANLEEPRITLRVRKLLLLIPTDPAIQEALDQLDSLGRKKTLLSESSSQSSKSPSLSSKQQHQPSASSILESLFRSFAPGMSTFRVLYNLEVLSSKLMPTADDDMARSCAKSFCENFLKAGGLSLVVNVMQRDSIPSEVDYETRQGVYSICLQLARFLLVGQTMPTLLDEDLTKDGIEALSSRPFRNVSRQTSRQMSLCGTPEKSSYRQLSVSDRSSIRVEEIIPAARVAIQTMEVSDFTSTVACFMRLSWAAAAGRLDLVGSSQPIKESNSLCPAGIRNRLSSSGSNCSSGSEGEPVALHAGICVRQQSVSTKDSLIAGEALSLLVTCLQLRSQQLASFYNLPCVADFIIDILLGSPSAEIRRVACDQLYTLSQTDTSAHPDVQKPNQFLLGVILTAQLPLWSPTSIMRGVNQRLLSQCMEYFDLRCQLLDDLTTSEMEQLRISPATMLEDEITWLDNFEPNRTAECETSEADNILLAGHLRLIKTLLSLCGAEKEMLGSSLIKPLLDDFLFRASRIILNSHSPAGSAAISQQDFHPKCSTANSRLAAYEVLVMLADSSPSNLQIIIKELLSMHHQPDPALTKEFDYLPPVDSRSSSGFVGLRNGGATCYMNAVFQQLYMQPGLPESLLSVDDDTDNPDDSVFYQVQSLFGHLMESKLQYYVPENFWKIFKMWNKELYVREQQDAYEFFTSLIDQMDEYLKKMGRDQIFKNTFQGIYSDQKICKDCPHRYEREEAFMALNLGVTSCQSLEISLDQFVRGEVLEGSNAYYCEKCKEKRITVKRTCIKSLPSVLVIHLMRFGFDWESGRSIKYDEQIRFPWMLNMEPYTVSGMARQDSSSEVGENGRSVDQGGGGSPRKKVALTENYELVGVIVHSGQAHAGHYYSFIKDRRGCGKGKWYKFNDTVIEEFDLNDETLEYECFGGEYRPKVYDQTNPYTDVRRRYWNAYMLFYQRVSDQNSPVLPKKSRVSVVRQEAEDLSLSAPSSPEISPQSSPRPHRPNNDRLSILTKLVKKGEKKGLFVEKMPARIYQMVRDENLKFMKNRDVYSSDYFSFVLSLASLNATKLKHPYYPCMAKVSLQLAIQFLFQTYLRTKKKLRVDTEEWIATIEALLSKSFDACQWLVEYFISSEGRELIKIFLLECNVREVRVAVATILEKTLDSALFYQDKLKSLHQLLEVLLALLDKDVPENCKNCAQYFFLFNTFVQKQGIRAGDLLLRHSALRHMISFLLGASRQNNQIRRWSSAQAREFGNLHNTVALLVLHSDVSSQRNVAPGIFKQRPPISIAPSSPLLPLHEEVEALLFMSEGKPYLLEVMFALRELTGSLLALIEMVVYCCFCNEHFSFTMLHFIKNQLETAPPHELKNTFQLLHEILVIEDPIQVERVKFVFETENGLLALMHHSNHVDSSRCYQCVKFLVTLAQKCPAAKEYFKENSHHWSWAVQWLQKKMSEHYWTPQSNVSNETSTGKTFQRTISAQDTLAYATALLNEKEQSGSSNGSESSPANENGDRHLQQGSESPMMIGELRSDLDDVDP
Procedure, shortened: as §1

USP25 = biological target: T3, USP25 (UniProt Q9UHP3)
T3 sequence (whole entry): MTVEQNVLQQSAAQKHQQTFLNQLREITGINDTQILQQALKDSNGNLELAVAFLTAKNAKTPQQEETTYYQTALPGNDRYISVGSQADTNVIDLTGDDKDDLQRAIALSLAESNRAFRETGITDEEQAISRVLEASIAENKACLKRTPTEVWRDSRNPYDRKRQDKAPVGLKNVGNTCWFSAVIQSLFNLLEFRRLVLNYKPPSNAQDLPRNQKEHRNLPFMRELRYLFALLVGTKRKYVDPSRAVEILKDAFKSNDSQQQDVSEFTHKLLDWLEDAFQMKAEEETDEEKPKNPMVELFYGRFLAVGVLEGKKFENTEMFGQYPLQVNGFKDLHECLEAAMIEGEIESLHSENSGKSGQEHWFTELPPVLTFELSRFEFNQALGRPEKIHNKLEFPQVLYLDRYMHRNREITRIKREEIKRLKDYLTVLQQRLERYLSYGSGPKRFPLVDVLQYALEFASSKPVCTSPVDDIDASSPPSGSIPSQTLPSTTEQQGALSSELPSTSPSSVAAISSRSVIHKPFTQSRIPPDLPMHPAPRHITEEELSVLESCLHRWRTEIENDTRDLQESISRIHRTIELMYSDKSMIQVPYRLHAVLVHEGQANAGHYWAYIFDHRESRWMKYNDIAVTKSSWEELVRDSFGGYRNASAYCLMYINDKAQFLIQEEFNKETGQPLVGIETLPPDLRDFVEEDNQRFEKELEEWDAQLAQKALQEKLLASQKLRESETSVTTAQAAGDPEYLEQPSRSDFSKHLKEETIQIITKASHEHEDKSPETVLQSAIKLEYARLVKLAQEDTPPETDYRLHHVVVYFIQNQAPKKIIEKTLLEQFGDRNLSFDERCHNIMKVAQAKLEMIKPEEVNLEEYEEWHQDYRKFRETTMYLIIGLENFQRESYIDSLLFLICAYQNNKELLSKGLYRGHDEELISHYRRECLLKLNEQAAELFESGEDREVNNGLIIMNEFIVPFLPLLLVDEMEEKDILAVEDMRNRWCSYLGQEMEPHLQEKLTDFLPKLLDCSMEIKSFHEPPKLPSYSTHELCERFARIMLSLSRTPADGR
Procedure, shortened: as §1

USP28 = biological target: T4, USP28 (UniProt Q96RU2)
T4 sequence (whole entry): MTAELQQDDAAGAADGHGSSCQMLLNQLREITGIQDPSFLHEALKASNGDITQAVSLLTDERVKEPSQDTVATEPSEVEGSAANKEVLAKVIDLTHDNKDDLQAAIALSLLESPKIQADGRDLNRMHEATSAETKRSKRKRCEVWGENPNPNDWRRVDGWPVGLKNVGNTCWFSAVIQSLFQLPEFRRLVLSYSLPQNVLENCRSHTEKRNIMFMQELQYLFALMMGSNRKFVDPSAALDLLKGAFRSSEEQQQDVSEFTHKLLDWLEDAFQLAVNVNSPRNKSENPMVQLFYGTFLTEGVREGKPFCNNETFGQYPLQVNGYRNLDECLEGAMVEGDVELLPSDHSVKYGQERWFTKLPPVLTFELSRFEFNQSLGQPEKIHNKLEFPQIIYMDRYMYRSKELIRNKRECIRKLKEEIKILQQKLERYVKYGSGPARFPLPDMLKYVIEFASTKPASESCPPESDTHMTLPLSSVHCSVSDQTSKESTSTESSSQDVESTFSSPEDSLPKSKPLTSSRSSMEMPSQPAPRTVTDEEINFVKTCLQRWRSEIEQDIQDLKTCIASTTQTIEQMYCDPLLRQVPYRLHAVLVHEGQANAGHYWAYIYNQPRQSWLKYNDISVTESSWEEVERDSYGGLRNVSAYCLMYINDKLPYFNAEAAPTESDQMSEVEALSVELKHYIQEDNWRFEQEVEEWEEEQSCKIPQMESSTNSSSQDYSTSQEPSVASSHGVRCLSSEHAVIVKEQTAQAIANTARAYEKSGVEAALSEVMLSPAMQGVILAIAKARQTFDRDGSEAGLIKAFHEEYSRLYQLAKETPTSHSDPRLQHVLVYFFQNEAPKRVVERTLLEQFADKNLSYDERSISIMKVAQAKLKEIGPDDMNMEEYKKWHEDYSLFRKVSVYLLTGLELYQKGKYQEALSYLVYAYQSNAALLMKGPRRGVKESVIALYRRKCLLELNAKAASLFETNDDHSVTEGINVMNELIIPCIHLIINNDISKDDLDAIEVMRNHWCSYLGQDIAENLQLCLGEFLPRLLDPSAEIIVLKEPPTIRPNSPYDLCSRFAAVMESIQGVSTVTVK
Procedure, shortened: as §1

Structure (SMILES): O=C(CCl)N[C@H]1CC[C@@H](CO)CC1
- log2 ratio of Biotin-Ahx-Ub-VS probe labelling (USP19): -0.828
- log2 ratio of Biotin-Ahx-Ub-VS probe labelling (USP22): -0.256
- log2 ratio of Biotin-Ahx-Ub-VS probe labelling (USP24): -1.05 (active)
- log2 ratio of Biotin-Ahx-Ub-VS probe labelling (USP25): -0.739
- log2 ratio of Biotin-Ahx-Ub-VS probe labelling (USP28): -1.09 (active)
